MITF primary = blocks human microphthalmia-associated transcription factor. O75030. AlphaScreen MITF homodimerization, bead proximity signal. inhibition, % at 2.6 µM. actives 0.91% (n = 650,000). AID 1259374; in the data active = inhibition above about 50%;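 note: 0% = vehicle wells with protein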
GPR151 ag = human GPR151 activation; Q8TDV0; PathHunter beta-arrestin GPR151 cells, luminescence; activation, % at 11.2 µM; actives 1% (n = 650,000); in the data active = activation above about 4.9%;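 note: 0% = median of compound wells and 100% = cells with positive control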
Target sequence (Q8TDV0 whole entry, looked up): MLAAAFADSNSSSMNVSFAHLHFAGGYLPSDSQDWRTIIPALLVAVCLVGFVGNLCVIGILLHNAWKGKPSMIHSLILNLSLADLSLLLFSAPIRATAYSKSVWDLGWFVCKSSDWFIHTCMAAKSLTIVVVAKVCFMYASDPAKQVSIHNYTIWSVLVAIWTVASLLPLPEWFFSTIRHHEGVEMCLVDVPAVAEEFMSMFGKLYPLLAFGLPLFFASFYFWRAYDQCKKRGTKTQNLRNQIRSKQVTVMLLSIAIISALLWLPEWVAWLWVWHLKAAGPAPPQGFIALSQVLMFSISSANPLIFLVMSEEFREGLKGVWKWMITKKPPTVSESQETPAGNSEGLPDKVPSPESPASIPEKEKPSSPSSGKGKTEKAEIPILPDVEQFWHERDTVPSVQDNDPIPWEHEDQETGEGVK
TEAD-YAP inh = TEAD-YAP interaction inhibition; HEK-TIYL cells, TEAD-Gal4/YAP UAS-luciferase luminescence; inhibition, % at 9.12 µM; actives 1.4% (n = 640,000); AID 1259422; in the data active = inhibition above about 32%;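 note: 0% = median of test compound wells and 100% = reference inhibitor wells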
FBW7 activator = activators of human E3 ligase FBW7 | Q969H0 | AlphaScreen FBW7–phospho-cyclin E peptide binding, activator screen | normalized activity (activation), % at 26.1 µM | actives 0.13% (n = 650,000) | AID 1259310; in the data active = normalized activity above about 1.9%;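 note: purified mutant Fbw7 with reduced substrate affinity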
* = called active by the depositor. An excerpt weighted towards active compounds, which were near 3.4% of everything screened.

SMILES	MITF primary	GPR151 ag	TEAD-YAP inh	FBW7 activator
CCOC(=O)/C=C/c1ccco1	14.3	0.1	-3.3	0.0
O=C(CCCn1c(=O)c2cccn2c2ccccc21)NC1CCN(Cc2ccccc2)CC1	-5.9	-0.2	-3.6	0.0
O=C(Nc1ccccc1F)c1ccc(S(=O)(=O)N2CCc3ccccc3C2)cc1	9.4	1.9	40.3*	-0.1
CCOC(=O)c1ccccc1NS(=O)(=O)c1ccc(OCC)cc1	-14.8	-2.3	47.7*	0.0
OCCNc1nc(Nc2ccncn2)nc2c1ncn2-c1ccsc1	-2.8	0.9	36.0*	0.0
NC(=O)c1ccc(-c2nc(NCc3nc4ccccc4[nH]3)c3ncn(-c4ccsc4)c3n2)cc1	17.5	1.4	82.9*	0.3
COc1ccc(Nc2nc(NCc3cccc(C(F)(F)F)c3)c3cc(OC)c(OC)cc3n2)cc1	7.8	1.7	16.7	-0.2
Cc1cnc(Nc2ccc(-n3ccnc3)cc2)nc1Nc1ccc(N2CCOCC2)cc1	5.0	-1.2	51.2*	-0.3
c1ccc(CN2CCC(c3nnc(-c4ccccc4)o3)CC2)cc1	-4.9	-0.9	5.4	-0.2
Cc1cc(C)c(CSc2nnnn2-c2ccc(C(N)=O)cc2)c(C)c1	18.6	-1.7	61.1*	0.5
O=C1NC(=S)S/C1=C/c1ccc([N+](=O)[O-])o1	74.5*	-0.5	14.8	-0.7
COc1ccc(/C(N)=N/OC(=O)c2ccc(OC(C)=O)cc2)cc1OC	-16.9	-3.6	20.9	0.0
CC(C)n1cnc2c(NC3CC3)nc(-c3ccc(C(=O)NC4CC4)cc3)nc21	18.0	-0.6	32.7*	0.0
COc1ccc(/C=C2\N=C(c3cccc(I)c3)OC2=O)cc1	14.8	-0.1	-0.4	-0.1
c1ccc2oc(-c3ccc(OC4CCNCC4)cc3)cc2c1	-3.6	1.5	68.0*	-0.1
CCn1c2ccccc2c2cc(NC(=O)C(=O)NCCCOC)ccc21	18.4	-0.5	39.8*	0.4
Cc1cc(S(=O)(=O)NCc2ccncc2)c(C)cc1Cl	16.5	0.3	16.6	0.0
CCCC(=O)NC(c1ccc(C)cc1)c1ccc2cccnc2c1O (stereo not drawn)	4.0	0.6	69.2*	-0.5
CCn1nc(CCC(=O)O)c2ccccc2c1=O	-9.4	-0.7	1.6	0.0
Cc1ccc(CNC(=O)C(=O)Nc2ccccc2Br)cc1	3.0	0.1	-7.3	-0.2
COc1cccc(C(=O)N2CCN(Cc3cc(OC)ccc3OC)CC2)c1	45.0	-0.3	2.9	0.5
COc1ccc(CC2S/C(=N\N=C/c3cccs3)NC2=O)cc1 (stereo not drawn)	15.4	-1.0	9.4	0.5
COc1ccc(NC(=O)CNC(=O)c2nn(-c3ccc(OC)c(OC)c3)c(=O)c3ccccc23)cc1OC	3.5	-0.9	33.7*	0.3
O=C1[C@@H]2CCCN2C(=O)[C@H]2CN(Cc3cccc4ncccc34)CCN12	0.9	1.0	2.3	-0.1
O=C(NCCS(=O)(=O)N1CCN(c2ncccn2)CC1)C12CC3CC(CC(C3)C1)C2	-5.8	-0.3	-12.4	0.0
SMILES	MITF primary	GPR151 ag	TEAD-YAP inh	FBW7 activator
COc1ccc2c(c1)C(c1cccs1)=NNC(c1ccncc1)=N2	10.3	0.3	7.3	-0.1
O=C(Nc1ccc2ccccc2c1)c1ccc(C2CCCCC2)cc1	-1.7	1.0	33.6*	0.0
O=C1CCCC2=C1C(c1cccc(O)c1)NC(=S)N2 (stereo not drawn)	-22.0	0.8	64.6*	0.1
OC[C@@H]1CCCN1c1ccnc2c(-c3ccccc3F)cnn12	-13.5	-3.2	90.3*	-0.2
COc1cccc2sc(Nc3nc(-c4ccccn4)cs3)nc12	-3.2	-0.2	63.3*	-1.8
O=C(Nc1cc(=O)[nH]c(=O)[nH]1)c1cc(Cl)ccc1Cl	6.6	0.9	51.8*	-0.1
Cc1ccccc1NC(=O)C(=O)N/N=C/c1ccccc1O	52.2*	0.7	2.0	-0.3
O=C(NCc1nnc(SCc2ccccc2Cl)o1)c1ccccc1	-6.5	-0.7	-6.2	0.1
COc1ccc(N=CC2=C(O)c3ccccc3C2=O)c(OC)c1	2.9	1.2	69.4*	0.0
CCOc1ccc(-c2nc3cc(N)ccc3o2)cc1	-2.0	-6.5	76.1*	0.1
CCC1(C)COC(C)(CC(=O)NNC2=CC(=O)CC(C)(C)C2)OC1 (stereo not drawn)	10.1	-0.4	6.3	0.2
COc1cc(OC)cc(C(=O)Nc2ccc(-c3nc4ccc(C)cc4s3)cc2)c1	9.5	-0.1	-2.5	0.1
Nc1nonc1C(=O)NCCNCc1ccccc1Cl	6.1	-0.6	-7.4	0.1
COc1cc2nc(Cl)nc(NCc3cccc(C(F)(F)F)c3)c2cc1OC	-8.4	-0.7	4.9	0.0
CCOc1ccc(-n2c(-c3ccccc3)c[n+]3c2CCCCC3)cc1	19.2	-0.6	65.6*	0.1
CCN(CC)CCNc1nc2cc(OC)c(OC)cc2c2nc(-c3ccccc3)nn12	9.2	0.3	54.4*	-0.5
CCN(CC)c1nc(-c2ccc(C)cc2)nc2ccccc12	-14.8	-0.5	-15.8	-0.1
O=C(/C=C/c1ccccc1[N+](=O)[O-])N1CCCCCC1	-0.6	-1.1	-9.8	0.5
Cc1cccc(CSc2nnc(CNC(=O)c3ccccc3)o2)c1	5.8	0.5	7.8	-0.1
CC(C)N1CCc2c(sc(NC(=O)COc3ccccc3)c2C(N)=O)C1	23.1	0.5	-34.8	0.2
COc1cccc(C(=O)Nn2c(-c3ccc(C(C)(C)C)cc3)nc3ccccc3c2=O)c1	6.8	0.9	41.5*	0.0
Cc1sc2nc(Cc3ccccc3)n(C3CCN(C(=O)c4ccco4)CC3)c(=O)c2c1C	5.7	0.5	-6.1	0.1
COc1cccc(/C=N/Nc2ccc3ccccc3n2)c1OC	-11.6	-2.7	98.3*	-0.1
O=C1NC(c2cc3c(cc2Cl)OCO3)Nc2ccccc21 (stereo not drawn)	7.2	0.3	51.3*	0.8
Cc1ccc(NC(=O)CSc2nc3ncnc(N)c3[nH]2)c(C)c1	-4.5	2.9	4.5	-0.3
SMILES	MITF primary	GPR151 ag	TEAD-YAP inh	FBW7 activator
CCCNc1ccnc(Nc2ccncc2)n1	2.9	-1.3	36.0*	0.0
COc1ccc(OC)c(NC(=S)NCCCn2nc(C)cc2C)c1	-13.6	0.5	-5.6	0.0
Cc1nc(NC/C=C/c2ccco2)sc1-c1ccn(CCO)n1	5.9	2.8	2.1	0.0
Cc1sc(NC(=O)CC(c2ccccc2)c2ccccc2)c(C(N)=O)c1C	1.2	3.4	40.2*	0.0
COc1ccc(CN2CCN(S(=O)(=O)c3ccccc3[N+](=O)[O-])CC2)cc1OC	33.0	1.8	-1.4	-0.2
CCCCCCC(=O)Oc1ccc2cc(OC(=O)CCCCCC)ccc2c1	0.9	-0.4	-2.1	0.1
Oc1c(C(Nc2cccc(C(F)(F)F)c2)c2cccnc2)ccc2cccnc12 (stereo not drawn)	65.0*	1.0	14.8	-2.0
Cc1ccc(N2C(=O)NC(=O)/C(=C\c3ccc(C)c([N+](=O)[O-])c3)C2=O)cc1	10.9	0.5	0.6	-0.1
N#Cc1ccsc1NC(=O)c1ccc2c(c1)CCCC2	3.3	-6.4	42.7*	0.1
COc1ccc(S(=O)(=O)N2Cc3ccccc3CC2C(=O)Nc2ccc(C)cc2)cc1 (stereo not drawn)	-4.6	0.8	33.0*	-0.1
COc1cccc(CN2CCCCC2)c1	-4.8	-0.3	0.6	-0.2
N#CC1=C(N)Oc2nc[nH]c(=O)c2C1c1ccccc1 (stereo not drawn)	-19.6	0.7	-4.5	0.1
COc1cccc(-c2nc3cc(NC(=O)c4cccc(OCc5ccccc5)c4)ccc3o2)c1	3.5	1.2	-30.5	0.1
